PubChem BioAssay AID651871 (Sanford-Burnham Center for Chemical Genomics, 2012)
Several values for one entry are separate records, joined by “and”; a condition that tells them apart may be missing. Identical values can stand only once.

Test system: HL-1
Experiment: cardiomyocyte survival under oxidative or metabolic stress – cell-based, panel, H9c2 and HL-1, ATP luminescence, set 2, SAR follow-up (AID 651871);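 note: cells exposed to stressor for 2 h before ATP readout; reference of the scale not given here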
Conditions: H9c2/HL-1 cardiomyocytes, 2-deoxyglucose stress, with 2-deoxyglucose, run 6, at 19.8 µM (top of the series)

For `COc1ccc2c(c1OC)C(=O)N1c3ccccc3C(=O)N(Cc3cccc(Cl)c3Cl)C21` (stereo unspecified), the activity (protection/inhibition) was 29.6% and 37.4%.
